# Screening results deposited in PubChem by National Center for Advancing Translational Sciences (NCATS).
# Hits are enriched below; roughly 21% of the tested compounds scored in any of these assays.
# NS1 inh = qHTS Assay for Inhibitors of Influenza NS1 Protein Function. AID 2326, 2010. 270,000 tested, 0.4% active. Potency, µM (top dose mostly 46.1 µM), for the others: at the top dose activity, positive = more growth; further: potency means the concentration at half of the fitted maximal effect; actives are rising curves; nearly all actives have a fitted effect of over 50% in size
#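 S. cerevisiae expressing influenza A NS1, grown in glucose, washed, then diluted 1:100 into pH 6.0 -URA galactose medium with 23 nl compound. Growth recovery read as OD600; NS1-free strain serves as control.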
# Pf growth 96h = Primary qHTS for delayed death inhibitors of the malarial parasite plastid, 96 hour incubation; P. falciparum luciferase reporter growth, 96 h; Potency, µM (highest dose often 28.7 µM), for inactives: at the top dose activity change, negative = inhibition, actives largely listed as inhibitors; 320,000 tested, 6.9% active; AID 504834, 2011; active means well fitted inhibition curve with a large enough effect; inconclusive means small, poorly fitted or top-dose-only effect, or another doubt; inactive means no such curve, though single readings can be large or run the other way; further: potency means the concentration at half of the fitted maximal effect; on the % scale 0 is the no-effect control and ±100 the full control effect
#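 Parasite growth measured via integrated firefly luciferase reporter in P. falciparum. Infected erythrocytes at 2% hematocrit, 0.05% parasitemia final were treated 96 hours at 37 C under 5% CO2, and luminescence was read.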
# CHX counter = Cycloheximide Counterscreen for Small Molecule Inhibitors of Shiga Toxin. cell reporter, cycloheximide protein synthesis inhibition counterscreen. 300,000 tested, 12% active. max response, %; in the data active means max response mostly above about 13%, no sharp cut-off; inactive means mostly below about 14%; further: read at 38.3 µM for the half of the compounds with a filed dose; 0% is about no effect
# SARS PLpro yeast = qHTS of Yeast-based Assay for SARS-CoV PLP; S. cerevisiae expressing SARS-CoV PLpro, growth rescue; AID 485353, 2010; Potency, µM (series often up to 32.9 µM), without a hit: top-dose activity, positive = growth rescue, actives largely listed as activators; 330,000 tested, 0.19% active; further: potency means the concentration at half of the fitted maximal effect; 0% is about no effect; nearly all actives have a fitted effect of over 55% in size
# Pf growth 48h = Primary qHTS for delayed death inhibitors of the malarial parasite plastid, 48 hour incubation. AID 504832, 2011. Potency, µM (series often up to 28.7 µM), for inactives: at the top dose activity change, negative = inhibition, hits mostly inhibitors. 310,000 tested, 5.9% active. P. falciparum luciferase growth in erythrocytes, 48 h; active means well fitted inhibition curve with a large enough effect; inconclusive means small, poorly fitted or top-dose-only effect, or another doubt; inactive means no such curve, though single readings can be large or run the other way; further: potency means the concentration at half of the fitted maximal effect; on the % scale 0 is the no-effect control and ±100 the full control effect
#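 In quantitative HTS format, infected erythrocytes bearing luciferase-reporter parasites were treated for a single generation at 37 C. Luminescence after adding detection reagent served as the growth measure.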
# Shiga toxin inh = A qHTS for Small Molecule Inhibitors of Shiga Toxin; Vero cells, Shiga toxin protein synthesis inhibition reporter; inhibition, % at 38.7 µM; 290,000 tested, 9.2% active; in the data active means inhibition mostly above about 28%, no sharp cut-off; inactive means mostly below about 43%; further: 0% is about no effect
# * marks the source's active call; other numbers are inactive results; i = inactive; ? = inconclusive; nt = no result given. Unless noted, the call rests on the fitted dose curve.
SMILES,NS1 inh,Pf growth 96h,CHX counter,SARS PLpro yeast,Pf growth 48h,Shiga toxin inh
O=C(CCCN1C(=O)/C(=C/c2cccs2)SC1=S)NNC(=O)c1cccnc1,5%,15µM*,9,2%,?,7
CCc1ccccc1NC(=O)C1CCN(c2cnccn2)CC1,-5%,2%,15,-16%,3%,30
O=C(Cc1ccccc1[N+](=O)[O-])NCc1ccccc1Cl,9%,212%,55*,1%,75%,95*
CC1CCN(CC(CS(=O)(=O)c2ccc([N+](=O)[O-])cc2)N2CCC(C)CC2)CC1 (configuration not stated),2%,?,-2,-3%,?,-2
COC(=O)Cc1ccc(O)c(N)c1,5%,1.9µM*,-1,1%,?,6
O=C(NCc1ccc(Cl)cc1)c1cnn2ccccc12,-57%,1%,56*,-8%,nt,80*
O=C(OCc1nc2ccccc2s1)C1CCN(S(=O)(=O)c2cccs2)CC1,-12%,15%,35*,0%,102%,97*
CC(Oc1ccc(Cl)cc1)C(=O)N1CCN(C(=O)c2ccco2)CC1 (configuration not stated),nt,1%,nt,-5%,-23%,nt
Fc1ccc(-n2nnc(-c3cnc4ccccc4c3)n2)cc1,-4%,1%,46*,-2%,4%,62*
COc1ccccc1NC(=O)c1ccc(S(=O)(=O)NCc2ccco2)cc1,4%,-1%,38*,-5%,10%,103*
CCCn1c(=O)c(-c2nc3ccccc3[nH]2)c(O)c2ccccc21,nt,-30%,15,-6%,-18%,6
O=C(NCCC(=O)N1CCCCC1)c1ccccc1Cl,7%,39%,1,-5%,28%,14
COc1ccc(-c2nc(C#N)c(NCc3ccccc3Cl)o2)cc1,-8%,?,21,nt,10%,11
COc1ccc(/C=C2\SC(=O)N(CCNC(=O)Cc3coc4cc(C)ccc34)C2=O)cc1OC,?,7.4µM*,7,11%,?,19
CCOC(=O)c1cc2c(=O)n3cccc(C)c3nc2n(CCOC)c1=NC(C)=O,-2%,6.6µM*,1,-1%,?,13
COc1ccc(NC(=O)c2ccc(Oc3ncccn3)cc2)cc1,-4%,46%,22*,0%,35%,57*
O=C(Nc1cccc(NC(=O)C2CCCO2)c1)C1CCCO1 (configuration not stated),2%,2%,-4,12%,42%,-4
Cc1ccc2c(c1)sc1nc(=O)n(-c3cccc(Cl)c3)c(=O)n12,-7%,160%,19*,-3%,96%,29
CCOC(=O)c1sc(=NC(=O)c2ccco2)n(C)c1C,nt,148%,60*,0%,205%,73*
CC1CCC(NC(=O)COC(=O)CNC(=O)c2ccc3ccccc3c2)CC1 (configuration not stated),nt,-16%,nt,-1%,2%,nt
COc1cccc(N/C(N)=N/c2nc(C(F)(F)F)cc(=O)[nH]2)c1,6%,30%,-3,25%,27%,-7
c1nnc(NC2=NCCCCC2)s1,3%,5.9µM*,22*,-3%,31%,32
O=Nc1c(O)n(Cc2ccc(Cl)c(Cl)c2)c2ccccc12,-46%,9.3µM*,-5,-23%,?,-17
COC(=O)CN1C(=O)[C@@H]2[C@H](C1=O)[C@@H]1CC(C(=O)OC)=C[C@@H](C(=O)OC)C3C1=C(C(=O)[C@]3(C)NC(=O)c1ccccc1)[C@@H]2C (some centres not stated),nt,nt,-7,nt,nt,-11
